“And” between values parts separate entries of the source, which are not always exact repeats. Identical values can stand only once. Inconclusive results are not listed. Where a call stands in place of a potency, no number is given. Some compounds were tested as several samples or in several runs, with calls that do not always agree. The source made the active and inactive calls. The call rests on the fitted dose curve; in most records, active means well fitted curve in the direction sought with a large enough effect in the repeat runs; inconclusive means weak or mixed curves; inactive means no such curve, though single readings can be large; an effect the other way counts as inactive or inconclusive.
Columns and labels:
[1] = Human pregnane X receptor (PXR) small molecule agonists, qHTS cell viability counter screen (AID 1346977); further: nearly all actives have a fitted effect of over 50% in size; further: potency means the concentration at half of the fitted maximal effect
Summary of the method: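 Measures live-cell protease fluorescence (CellTiter-Fluor) in PXR-Luc HepG2 cells treated 24hr with compounds at 37C. Cells had 5hr to attach before pin transfer of DMSO solutions.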

[2] = Caspase-3/7 induction in CHO-K1 cells by small molecules, qHTS cell viability counter screen (AID 1346979); further: nearly all actives have a fitted effect of over 35% in size; further: potency means the concentration at half of the fitted maximal effect
Summary of the method: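 In the same wells as the caspase read, viability of compound-treated wild-type CHO-K1 cells was assessed using CellTiter-Fluor, added after 16hr at 37C and measured by fluorescence following 1hr further incubation.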

[3] = Caspase-3/7 induction in CHO-K1 cells by small molecules, qHTS assay (AID 1346980); further: nearly all actives have a fitted effect of over 15% in size
Summary of the method: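 Wild-type CHO-K1 cells exposed to compounds for 17hr at 37 C, 5% CO2. Caspase-3/7 activity then measured by Caspase-Glo 3/7 luminescence after 30min at room temperature.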

[4] = Caspase-3/7 induction in HepG2 cells by small molecules, qHTS cell viability counter screen (AID 1346981); further: nearly all actives have a fitted effect of over 30% in size; further: potency means the concentration at half of the fitted maximal effect
Summary of the method: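 Wild-type HepG2 cells (2,000/well) were allowed to settle for 5 hr at 37 C, 5% CO2, then dosed with compounds in DMSO by pin transfer. After 16 hr at 37 C, CellTiter-Fluor was added and fluorescence read 1 hr later.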

[5] = target: Nuclear receptor subfamily 1 group I member 2 (Homo sapiens) (UniProt O75469); experiment: Human pregnane X receptor (PXR) small molecule agonists, qHTS assay (AID 1346982); further: nearly all actives have a fitted effect of over 35% in size
Sequence of Nuclear receptor subfamily 1 group I member 2 (Homo sapiens) (O75469 whole entry, looked up): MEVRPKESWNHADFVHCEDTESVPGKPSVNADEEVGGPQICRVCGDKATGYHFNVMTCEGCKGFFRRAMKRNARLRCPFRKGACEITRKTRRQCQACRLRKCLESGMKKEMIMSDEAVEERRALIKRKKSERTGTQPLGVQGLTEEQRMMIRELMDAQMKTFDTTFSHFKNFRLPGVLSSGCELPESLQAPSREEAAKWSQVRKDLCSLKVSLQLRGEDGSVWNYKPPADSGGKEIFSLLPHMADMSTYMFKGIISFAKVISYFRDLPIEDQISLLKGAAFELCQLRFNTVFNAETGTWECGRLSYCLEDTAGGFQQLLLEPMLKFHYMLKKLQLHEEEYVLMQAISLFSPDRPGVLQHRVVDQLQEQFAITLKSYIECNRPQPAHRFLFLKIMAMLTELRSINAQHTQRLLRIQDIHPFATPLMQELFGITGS
Summary of the method: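 PXR-Luc HepG2 cells (CYP3A4 promoter-driven luciferase) were seeded in medium with 5% charcoal-stripped FBS, left 5 hr at 37 C, then exposed to compounds in DMSO for 24 hr. Luminescence was read after ONE-Glo addition.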

[6] = target: Cytochrome P450 2D6 (Homo sapiens) (UniProt P10635); experiment: Cytochrome P450 Family 2 Subfamily D Member 6 (CYP2D6) small molecule antagonists: luciferase reporter qHTS assay (AID 1671196); further: nearly all actives have a fitted effect of over 50% in size; further: potency means the concentration at half of the fitted maximal effect; on activity change, negative = inhibition: series mostly up to about 120 µM
Sequence of Cytochrome P450 2D6 (Homo sapiens) (P10635 whole entry, looked up): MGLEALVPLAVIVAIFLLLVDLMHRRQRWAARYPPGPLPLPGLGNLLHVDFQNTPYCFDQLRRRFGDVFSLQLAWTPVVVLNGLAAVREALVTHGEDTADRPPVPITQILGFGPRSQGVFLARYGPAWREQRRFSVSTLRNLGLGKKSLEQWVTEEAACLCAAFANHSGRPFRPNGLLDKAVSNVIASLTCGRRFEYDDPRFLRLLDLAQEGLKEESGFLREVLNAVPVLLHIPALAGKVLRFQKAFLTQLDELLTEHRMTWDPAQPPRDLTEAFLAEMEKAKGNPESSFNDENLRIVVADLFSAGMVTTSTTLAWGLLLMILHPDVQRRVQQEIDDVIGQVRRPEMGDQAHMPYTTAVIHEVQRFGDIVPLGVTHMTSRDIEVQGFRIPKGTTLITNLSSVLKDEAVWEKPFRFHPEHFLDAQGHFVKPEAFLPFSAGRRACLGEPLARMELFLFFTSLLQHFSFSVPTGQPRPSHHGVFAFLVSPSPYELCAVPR
Summary of the method: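 CYP2D6 enzyme–substrate mix was held with compound for 10 min at room temperature, then NADPH regeneration solution was added and the reaction ran 1 h at room temperature. Luciferin product was detected by luminescence after 20 min with detection reagent.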

[7] = target: Cytochrome P450 2C19 (Homo sapiens) (UniProt P33261); experiment: Cytochrome P450 Family 2 Subfamily C Member 19 (CYP2C19) small molecule antagonists: luciferase reporter qHTS assay (AID 1671197); further: nearly all actives have a fitted effect of over 65% in size; further: potency means the concentration at half of the fitted maximal effect; on activity change, negative = inhibition: series mostly up to about 120 µM
Sequence of Cytochrome P450 2C19 (Homo sapiens) (P33261 whole entry, looked up): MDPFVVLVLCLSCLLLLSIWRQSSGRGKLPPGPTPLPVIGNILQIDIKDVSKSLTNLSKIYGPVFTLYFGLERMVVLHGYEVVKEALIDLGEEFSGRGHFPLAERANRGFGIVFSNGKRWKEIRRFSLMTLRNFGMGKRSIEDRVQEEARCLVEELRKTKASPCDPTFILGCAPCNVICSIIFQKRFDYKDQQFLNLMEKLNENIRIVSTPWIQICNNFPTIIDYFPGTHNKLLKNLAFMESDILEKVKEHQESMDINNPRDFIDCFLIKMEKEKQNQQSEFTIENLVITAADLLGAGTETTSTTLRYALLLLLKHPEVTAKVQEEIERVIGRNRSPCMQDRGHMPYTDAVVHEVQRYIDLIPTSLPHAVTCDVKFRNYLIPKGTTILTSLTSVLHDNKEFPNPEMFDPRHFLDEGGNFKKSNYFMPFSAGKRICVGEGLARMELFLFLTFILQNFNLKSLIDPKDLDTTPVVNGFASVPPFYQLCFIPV
Summary of the method: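 P450-Glo CYP2C19 system: enzyme-substrate mix with compound 10 min at room temperature, then NADPH regeneration solution, 1 h at 37C. Proluciferin-to-luciferin conversion detected by luminescence after 20 min with detection reagent; ketoconazole as positive control.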

[8] = target: Cytochrome P450 2C9 (Homo sapiens) (UniProt P11712); experiment: Cytochrome P450 Family 2 Subfamily C Member 9 (CYP2C9) small molecule antagonists: luciferase reporter qHTS assay (AID 1671198); further: nearly all actives have a fitted effect of over 50% in size; further: potency means the concentration at half of the fitted maximal effect; on activity change, negative = inhibition: series mostly up to about 120 µM
Sequence of Cytochrome P450 2C9 (Homo sapiens) (P11712 whole entry, looked up): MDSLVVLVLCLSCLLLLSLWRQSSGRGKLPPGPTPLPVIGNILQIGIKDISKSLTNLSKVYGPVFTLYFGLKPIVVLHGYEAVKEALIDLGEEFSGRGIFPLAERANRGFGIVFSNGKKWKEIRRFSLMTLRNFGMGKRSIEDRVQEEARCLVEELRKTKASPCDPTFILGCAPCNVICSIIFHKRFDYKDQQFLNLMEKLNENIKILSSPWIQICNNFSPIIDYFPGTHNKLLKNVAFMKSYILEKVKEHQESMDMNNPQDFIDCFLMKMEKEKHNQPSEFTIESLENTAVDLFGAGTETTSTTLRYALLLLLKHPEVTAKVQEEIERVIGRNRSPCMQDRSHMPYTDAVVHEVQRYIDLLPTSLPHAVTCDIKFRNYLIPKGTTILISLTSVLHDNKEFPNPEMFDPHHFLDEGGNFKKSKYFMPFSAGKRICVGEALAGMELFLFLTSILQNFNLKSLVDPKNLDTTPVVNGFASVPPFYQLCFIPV
Summary of the method: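 P450-Glo proluciferin substrate with CYP2C9 enzyme; 10 min RT preincubation, then NADPH regeneration 1 h at 37C; luciferin detection reagent 20 min RT, luminescence in relative luminescence units.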

[9] = target: Cytochrome P450 1A2 (Homo sapiens) (UniProt P05177); experiment: Cytochrome P450 Family 1 Subfamily A Member 2 (CYP1A2) small molecule antagonists: luciferase reporter qHTS assay (AID 1671199); further: nearly all actives have a fitted effect of over 50% in size; further: potency means the concentration at half of the fitted maximal effect; on activity change, negative = inhibition: series mostly up to about 120 µM
Sequence of Cytochrome P450 1A2 (Homo sapiens) (P05177 whole entry, looked up): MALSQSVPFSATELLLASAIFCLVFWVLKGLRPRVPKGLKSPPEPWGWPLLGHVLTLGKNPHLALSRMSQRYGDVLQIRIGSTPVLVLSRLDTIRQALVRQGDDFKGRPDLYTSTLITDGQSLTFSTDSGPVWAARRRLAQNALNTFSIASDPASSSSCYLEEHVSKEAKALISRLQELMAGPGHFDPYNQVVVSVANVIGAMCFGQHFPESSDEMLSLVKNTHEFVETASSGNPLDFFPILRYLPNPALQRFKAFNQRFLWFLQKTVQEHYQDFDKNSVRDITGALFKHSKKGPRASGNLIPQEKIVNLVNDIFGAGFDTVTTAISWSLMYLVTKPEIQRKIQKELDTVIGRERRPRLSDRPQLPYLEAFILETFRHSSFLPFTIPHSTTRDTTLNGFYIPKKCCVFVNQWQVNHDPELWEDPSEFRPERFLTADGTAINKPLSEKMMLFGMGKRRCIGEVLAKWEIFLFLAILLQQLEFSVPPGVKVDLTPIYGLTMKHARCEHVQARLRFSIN
Summary of the method: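 Human CYP1A2 activity measured with a P450-Glo proluciferin substrate; compounds in DMSO preincubated 10 min at room temperature with enzyme-substrate mix, then NADPH regeneration system added for 1 h. Luciferin detection reagent, 20 min, luminescence read.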

[10] = target: Cytochrome P450 3A4 (Homo sapiens) (UniProt P08684); experiment: Cytochrome P450 Family 3 Subfamily A Member 4 (CYP3A4) small molecule antagonists: luciferase reporter qHTS assay (AID 1671201); further: nearly all actives have a fitted effect of over 50% in size; further: potency means the concentration at half of the fitted maximal effect; on activity change, negative = inhibition: series mostly up to about 120 µM
Sequence of Cytochrome P450 3A4 (Homo sapiens) (P08684 whole entry, looked up): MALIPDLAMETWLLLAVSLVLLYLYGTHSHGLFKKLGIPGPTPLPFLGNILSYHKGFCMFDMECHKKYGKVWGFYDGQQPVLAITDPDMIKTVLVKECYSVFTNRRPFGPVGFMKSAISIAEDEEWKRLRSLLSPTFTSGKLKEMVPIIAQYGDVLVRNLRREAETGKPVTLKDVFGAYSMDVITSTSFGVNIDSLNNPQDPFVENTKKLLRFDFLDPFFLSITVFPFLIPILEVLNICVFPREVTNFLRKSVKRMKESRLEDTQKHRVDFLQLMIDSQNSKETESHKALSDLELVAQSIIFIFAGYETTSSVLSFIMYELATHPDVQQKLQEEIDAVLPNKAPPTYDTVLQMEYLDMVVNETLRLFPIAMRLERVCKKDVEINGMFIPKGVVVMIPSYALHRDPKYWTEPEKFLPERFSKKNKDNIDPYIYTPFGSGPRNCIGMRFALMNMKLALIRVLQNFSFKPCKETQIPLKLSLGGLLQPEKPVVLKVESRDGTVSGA
Summary of the method: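 Inhibition of CYP3A4 is measured as loss of light: the enzyme converts a proluciferin substrate to luciferin, detected luminescently. Reaction ran 1 h at room temperature with NADPH regeneration after a 10 min compound preincubation.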

[11] = target: Voltage-gated inwardly rectifying potassium channel KCNH2 (Homo sapiens) (UniProt Q12809); experiment: Human Ether-a-go-go-Related Gene (hERG) channel small molecule antagonists: fluorescence cell-based qHTS assay (AID 1671200)
Sequence of Voltage-gated inwardly rectifying potassium channel KCNH2 (Homo sapiens) (Q12809 whole entry, looked up): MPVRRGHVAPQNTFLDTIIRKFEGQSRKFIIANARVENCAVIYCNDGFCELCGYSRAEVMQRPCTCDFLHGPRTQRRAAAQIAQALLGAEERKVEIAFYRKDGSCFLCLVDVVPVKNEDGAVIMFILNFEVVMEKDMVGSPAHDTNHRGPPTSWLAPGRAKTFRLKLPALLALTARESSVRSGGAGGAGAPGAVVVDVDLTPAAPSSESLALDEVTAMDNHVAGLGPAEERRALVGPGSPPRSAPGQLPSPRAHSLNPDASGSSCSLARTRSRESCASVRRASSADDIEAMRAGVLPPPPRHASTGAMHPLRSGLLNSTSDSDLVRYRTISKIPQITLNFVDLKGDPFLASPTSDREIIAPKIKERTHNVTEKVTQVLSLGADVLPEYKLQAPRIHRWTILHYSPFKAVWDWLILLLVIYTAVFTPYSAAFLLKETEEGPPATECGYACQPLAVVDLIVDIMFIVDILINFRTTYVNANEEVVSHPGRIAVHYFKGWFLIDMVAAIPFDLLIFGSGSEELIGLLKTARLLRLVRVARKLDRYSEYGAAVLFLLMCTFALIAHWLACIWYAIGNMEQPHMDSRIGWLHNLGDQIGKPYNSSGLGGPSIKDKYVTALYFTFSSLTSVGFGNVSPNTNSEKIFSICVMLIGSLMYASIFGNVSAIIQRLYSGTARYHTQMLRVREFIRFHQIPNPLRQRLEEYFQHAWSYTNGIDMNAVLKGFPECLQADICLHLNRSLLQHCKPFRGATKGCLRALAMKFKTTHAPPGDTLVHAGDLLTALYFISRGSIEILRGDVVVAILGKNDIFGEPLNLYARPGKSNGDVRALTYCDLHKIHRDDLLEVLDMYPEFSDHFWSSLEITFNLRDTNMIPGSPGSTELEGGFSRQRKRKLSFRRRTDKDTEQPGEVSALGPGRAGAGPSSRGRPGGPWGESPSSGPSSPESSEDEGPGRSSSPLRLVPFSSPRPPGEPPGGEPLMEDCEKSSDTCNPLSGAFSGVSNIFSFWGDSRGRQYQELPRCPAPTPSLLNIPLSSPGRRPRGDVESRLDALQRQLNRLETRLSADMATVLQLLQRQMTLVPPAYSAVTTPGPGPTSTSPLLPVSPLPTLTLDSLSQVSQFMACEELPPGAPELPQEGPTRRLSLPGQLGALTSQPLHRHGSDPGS
Summary of the method: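 Quantitative HTS in hERG-U2OS cells: thallium entry through the channel reports activity, read as continuous 480/540 nm fluorescence over 2 min after stimulus addition.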

[12] = target: Nuclear receptor subfamily 1 group I member 2 (Rattus norvegicus) (UniProt Q9R1A7); experiment: Rat pregnane X receptor (rPXR) activation by small molecules, qHTS assay (AID 1346983); conditions: rPXR luciferase reporter cells, One-Glo luminescence, 24 h; stronger effect = higher value; further: nearly all actives have a fitted effect of over 20% in size
Sequence of Nuclear receptor subfamily 1 group I member 2 (Rattus norvegicus) (Q9R1A7 whole entry, looked up): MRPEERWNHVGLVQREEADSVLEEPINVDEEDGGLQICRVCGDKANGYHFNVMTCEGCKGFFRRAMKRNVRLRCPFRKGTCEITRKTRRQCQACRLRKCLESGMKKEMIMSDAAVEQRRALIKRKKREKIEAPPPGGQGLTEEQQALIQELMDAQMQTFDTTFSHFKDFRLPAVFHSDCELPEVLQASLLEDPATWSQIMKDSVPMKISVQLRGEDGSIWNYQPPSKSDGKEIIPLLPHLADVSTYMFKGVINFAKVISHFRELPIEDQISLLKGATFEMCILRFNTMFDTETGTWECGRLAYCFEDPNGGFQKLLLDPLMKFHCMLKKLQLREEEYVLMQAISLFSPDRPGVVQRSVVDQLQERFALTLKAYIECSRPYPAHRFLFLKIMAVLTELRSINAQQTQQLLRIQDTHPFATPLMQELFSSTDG
Summary of the method: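 Cell-based rPXR activation assay: rPXR cells, 2,000 per well, rested 5hr at 37 C, then exposed to compounds in DMSO for 24 hr at 37 C. Luciferase activity read by One-Glo luminescence after 30 min at room temperature.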

[13] = target: Nuclear receptor subfamily 1 group I member 2 (Homo sapiens) (UniProt O75469); experiment: CYP3A4 induction through human pregnane X receptor (PXR) by small molecules, qHTS assay (AID 1346984); further: nearly all actives have a fitted effect of over 40% in size
Summary of the method: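 DPX-2 cells (HepG2 co-transfected with PXR and CYP3A4 promoter-luciferase) treated with compounds 24 h at 37C; luciferin-IPA CYP3A4 substrate 3uM final added for 3 h, then One-Glo; luminescence read. qHTS format.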

[14] = target: Nuclear receptor subfamily 1 group I member 2 (Homo sapiens) (UniProt O75469); experiment: Human pregnane X receptor (PXR) activation by small molecules, qHTS assay (AID 1346985); further: nearly all actives have a fitted effect of over 40% in size
Summary of the method: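 DPX-2 cells (HepG2 co-transfected with a PXR response element and a CYP3A4-promoter luciferase construct) were seeded at 2,000 per well, rested 5 hr at 37C, then exposed to DMSO-dissolved compounds for 24 hr. Activation was read as luciferase luminescence.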

SMILES	Potency [1]	Potency [2]	outcome [3]	Potency [4]	Potency [5]	Potency [6]	Potency [7]	Potency [8]	Potency [9]	Potency [10]	Potency [11]	activity change, negative = inhibition [7]	activity change, negative = inhibition [9]	max activation [12]	Potency [13]	outcome [14]
CCCCCCO	inactive	inactive	inactive	inactive	inactive	inactive	inactive	inactive	inactive	inactive	–	–	–	–	–	–
Nc1nc(N)nc(-c2ccccc2)n1	inactive	inactive	inactive	inactive	–	inactive	inactive	inactive	31.4 µM (active) and 35.6 µM (active)	inactive	inactive	–	–	–	–	–
CCc1ccccc1CC	inactive	inactive	inactive	inactive	inactive	inactive	–	inactive	–	inactive	–	2.36% [at 23.6 µM] (inactive)	-28.6% [at 23.6 µM] (inactive)	–	–	–
CCNc1ccccc1	inactive	inactive	inactive	inactive	inactive	inactive	25.6 µM (active)	–	32.3 µM (active) and inactive	inactive	inactive	–	–	–	–	–
O=C(O)Cn1c(=O)n(Cc2ccc(Br)cc2F)c(=O)c2ccc(Cl)cc21	inactive	–	inactive	–	–	inactive	inactive	31.7 µM (active) and 15.5 µM (active)	79.6 µM (active) and inactive	inactive	–	–	–	–	–	–
CCO[Si](CCC#N)(OCC)OCC	inactive	–	inactive	inactive	inactive	inactive	inactive	–	inactive	inactive	inactive	–	–	–	–	–
COc1ccccc1OCC(O)CO (stereo not given)	inactive	–	inactive	inactive	–	–	–	–	–	–	–	–	–	–	–	–
NC(=S)NNC(N)=S	inactive	inactive	inactive	–	inactive	inactive	34.7 µM (active) and inactive	35.6 µM (active)	inactive	inactive	inactive	–	–	–	–	–
Cc1ccc(S(=O)(=O)N=C=O)cc1	28.2 µM (active) and inactive	6.73 µM (active) and inactive	inactive	53.4 µM (active) and inactive	inactive	inactive	inactive	–	inactive	inactive	inactive	–	–	–	–	–
CC(C)(Oc1ccc(CCNC(=O)c2ccc(Cl)cc2)cc1)C(=O)O	inactive	inactive	inactive	inactive	inactive	inactive	inactive	–	inactive	inactive	–	–	–	-0.19% (inactive)	inactive	inactive
COc1ccc(CCC(C)=O)cc1	inactive	inactive	inactive	inactive	inactive	inactive	28.3 µM (active) and inactive	–	22.4 µM (active) and 20.4 µM (active)	inactive	inactive	–	–	–	–	–
O=S(=O)(O)c1ccc(N=Nc2c(O)ccc3cc(S(=O)(=O)O)ccc23)cc1	39.8 µM (active) and 30.6 µM (active)	–	inactive	54.7 µM (active) and 30.6 µM (active)	inactive	31.8 µM (active)	71.3 µM (active)	–	40.1 µM (active)	inactive	–	–	–	–	–	–
CC(C)OC(=O)COc1ccc(Cl)cc1Cl	inactive	inactive	inactive	inactive	inactive	–	11.1 µM (active) and 50.2 µM (active)	–	6.23 µM (active) and 63.3 µM (active)	inactive	–	–	–	–	–	–
CN1C(=O)CC[C@H]1c1cccnc1	inactive	–	inactive	inactive	–	–	inactive	–	inactive	–	inactive	–	–	-3.2% (inactive)	–	–
COc1ccc([N+](=O)[O-])cc1N	inactive	–	inactive	–	–	inactive	35.7 µM (active) and 79.6 µM (active)	40.1 µM (active) and 63.3 µM (active)	22.5 µM (active) and 31.7 µM (active)	35.7 µM (active) and 35.6 µM (active)	inactive	–	–	–	–	–
O=C(O)CCCCCCCCC(=O)O	inactive	inactive	inactive	inactive	inactive	inactive	50.5 µM (active) and inactive	inactive	–	inactive	inactive	–	–	–	–	–
CC(=O)c1ccc(O)cc1	inactive	inactive	inactive	inactive	inactive	inactive	inactive	–	inactive	inactive	–	–	–	–	–	–
CN(C)CCOC(=O)COc1ccc(Cl)cc1	inactive	–	inactive	inactive	inactive	35.5 µM (active) and 30.9 µM (active)	–	–	–	inactive	–	–	–	-3.66% (inactive)	inactive	inactive
